From PubChem BioAssay (NCI) come the findings set out here.

Compounds without any hit were thinned out: in the full panel of roughly 79,000, 15% have a hit. Unmarked numbers belong to inactive results. Calls of active or inactive are those of the source. Rule as the data show it: active = growth inhibition above about 70%; inactive = the rest.

A short description of assay [1]: NCI Yeast Anticancer Drug Screen. Data for the rad50 strain (AID 155).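 Also: 0% = growth of vehicle-only cultures of the same strain.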 As to conditions: S. cerevisiae rad50 strain growth inhibition; at 50.0 µM; active compounds read high. An outline of the steps:
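Growth of the mutant yeast was measured after compound exposure and referenced to vehicle-treated cultures.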

A short description of assay [2]: NCI Yeast Anticancer Drug Screen. Data for the mec2-1 strain (AID 157). As to conditions: S. cerevisiae mec2-1 strain, at 50.0 µM, active compounds read high. An outline of the steps:
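mec2-1 yeast strain, carrying an alteration in DNA damage repair or cell cycle control, was exposed to compounds; growth inhibition was measured relative to vehicle-treated controls.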

Assay [3] can be described thus: NCI Yeast Anticancer Drug Screen. Data for the sgs1 mgt1 strain (AID 161).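 Also: 0% = growth of cultures given vehicle only.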 As to conditions: S. cerevisiae sgs1 mgt1 strain, at 50.0 µM, active compounds read high. An outline of the steps:
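Percent growth inhibition was derived by comparing compound-exposed mutant yeast with vehicle-exposed cultures. The strain carries alterations in DNA damage repair.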

The nature of assay [4]: NCI Yeast Anticancer Drug Screen. Data for the cln2 rad14 strain (AID 165).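 Also: 0% = growth equal to vehicle treated cultures.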 The conditions noted are these: S. cerevisiae cln2 rad14 strain, at 50.0 µM, active compounds read high. An outline of the steps:
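Yeast carrying cln2 and rad14 alterations (cell cycle control and DNA damage repair) were exposed to compounds. Growth inhibition was measured against vehicle-treated controls.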

Assay [5] can be described thus: NCI Yeast Anticancer Drug Screen. Data for the bub3 strain (AID 167). The conditions noted are these: S. cerevisiae bub3 mutant strain, at 50.0 µM, active compounds read high. An outline of the steps: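 Whole-cell yeast assay. The mutant strain was incubated with compounds, and growth inhibition was determined by comparison with vehicle-treated cells.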
A short description of assay [6]: NCI Yeast Anticancer Drug Screen. Data for the mlh1 rad18 strain (AID 175). The conditions noted are these: S. cerevisiae mlh1 rad18 strain growth inhibition; at 50.0 µM; active compounds read high. An outline of the steps:
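Growth inhibition of the yeast strain was measured after compound exposure and expressed relative to vehicle-treated controls. The strain carries defined defects in DNA damage repair.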

In the case of `CCC(=O)Oc1ccccc1C(C)C`, the growth inhibition was 9.8% in assay [1]; -14.6% in assay [2]; 1.9% in assay [3]; 8.55% in assay [4]; -6.25% in assay [5]; 12.2% in assay [6].

Take `COc1cc(C(C#N)NNC(=O)c2ccccc2O)ccc1O` (stereo unspecified): the growth inhibition is 34.4% in assay [1]; 42.8% in assay [2]; 44.7% in assay [3]; 17.6% in assay [4]; 66.2% in assay [5]; 38% in assay [6].

Take `CCCCC(CC)CSC[N+](C)(CC)CC` (stereo unspecified): the growth inhibition is 45% in assay [1]; 24.8% in assay [2]; 22.4% in assay [3]; 1.5% in assay [4]; 15.9% in assay [5]; 20.6% in assay [6].

Consider `[N-]=[N+]=CC(=O)c1cc(-c2ccccc2)nc2c(-c3ccccc3)cccc12`, for which the growth inhibition in assay [1] was 55.8%; in assay [2], 18.8%; in assay [3], 54%; in assay [4], 31.8%; in assay [5], 62.8%; in assay [6], 59.1%.

Consider `Cc1ccc2[nH]c(-c3ccccc3)cc2c1`, for which the growth inhibition in assay [1] was -1.85%; in assay [2] it was -21.6%; in assay [3], -10.6%; in assay [4] it was -27.8%; in assay [5], -8.15%; in assay [6], -9.8%.

For the compound `C=C(S(=O)(=O)CC)S(=O)(=O)CC`, the growth inhibition in assay [1] is 28.9%; in assay [2], -7.75%; in assay [3], -3.8%; in assay [4], -53%; in assay [5] it was -6.5%; in assay [6], 4.4%.

Turning to `C=CCOC(=O)Cc1ccccc1C(=O)OCC=C`, the growth inhibition was -7.55% in assay [1]; -1.2% in assay [2]; -6.6% in assay [3]; -42.2% in assay [4]; 21.4% in assay [5]; -6.25% in assay [6].

Turning to `Clc1ccccc1/C=C/c1ccnnc1`, the growth inhibition in assay [1] is 15.8%; in assay [2] it was 18.6%; in assay [3], -3.65%; in assay [4], 7%; in assay [5], 1.35%; in assay [6] it was 12.8%.

Regarding `CC(=O)OCCOCNC(=S)NCc1ccco1`, the growth inhibition is 11.2% in assay [1]; -7.25% in assay [2]; -40% in assay [3]; 9.3% in assay [4]; 5.85% in assay [5]; -10.3% in assay [6].

As to `CCCCCC(=O)c1ccccc1`, the growth inhibition in assay [1] is -27.9%; in assay [2], -16.5%; in assay [3], -19.3%; in assay [4], -23.9%; in assay [5], -8.8%; in assay [6], -6.1%.

`Cc1c(Br)[n+](=O)c2ccccc2n1[O-]`: the growth inhibition was 1.6% in assay [1]; 6.45% in assay [2]; 17.4% in assay [3]; 14.2% in assay [4]; 11.9% in assay [5]; 21.9% in assay [6].

As to `CCCCCCn1cnc2c(=O)[nH]c(N)nc21`, the growth inhibition in assay [1] was -2%; in assay [2] it was 3.5%; in assay [3], -17.2%; in assay [4] it was -7.05%; in assay [5], -8.65%; in assay [6], -10.2%.

As to `Nc1cc(F)ccc1CC(=O)O`, the growth inhibition in assay [1] is 11.4%; in assay [2] it was 23.1%; in assay [3] it was 15.3%; in assay [4], -4.8%; in assay [5], 11.7%; in assay [6] it was 4.6%.

With `COC1OC(OC2OC=C3C(=O)OC4CC(C)C2C34)C(O)C(O)C1O` (stereo unspecified), the growth inhibition is -17.1% in assay [1]; -34.2% in assay [2]; -18.7% in assay [3]; -14.3% in assay [4]; -33.4% in assay [5]; -29.1% in assay [6].

For `CC1=NNC(=O)C1CCS` (stereo unspecified), the growth inhibition in assay [1] is -3.55%; in assay [2], 4.35%; in assay [3] it was -1.45%; in assay [4], -3.1%; in assay [5] it was -8%; in assay [6], -7.4%.

For the compound `O=C(CC(c1ccccc1)C1CCCC1=O)c1ccccc1` (stereo unspecified), the growth inhibition was 11.1% in assay [1]; 1.65% in assay [2]; 17.6% in assay [3]; -21.3% in assay [4]; 6.1% in assay [5]; 17.1% in assay [6].

As for `COc1cccc2c(NCCCCCO[N+](=O)[O-])cc[n+](C)c12`, the growth inhibition in assay [1] was 25.7%; in assay [2], -24.4%; in assay [3], 9.85%; in assay [4] it was 8.7%; in assay [5], 16.6%; in assay [6] it was 29.1%.

Take `CCCCCCCCSc1nc2ccc(N=Cc3ccccc3O)cc2s1`: the growth inhibition was 75% (active) in assay [1]; 31.7% in assay [2]; 73.3% (active) in assay [3]; 53.6% in assay [4]; 21.7% in assay [5]; 36.1% in assay [6].

On to `CC(=O)CC(=O)OC1CC(C)CCC1C(C)C` (stereo unspecified), for which the growth inhibition in assay [1] is 12.2%; in assay [2] it was -24.4%; in assay [3] it was -6.25%; in assay [4] it was 15.3%; in assay [5], -26.1%; in assay [6] it was 23.1%.

As for `CCCCCCCCCCCC(=O)Nc1cc(Cl)c(OC)cc1OC`, the growth inhibition in assay [1] was -17.4%; in assay [2] it was 6.75%; in assay [3], 13.9%; in assay [4], -32.8%; in assay [5], 7.1%; in assay [6] it was 48.4%.

`CCCc1cc(=O)oc2c(C=O)c(O)cc(O)c12`: the growth inhibition in assay [1] is 37.9%; in assay [2] it was 24.7%; in assay [3] it was 20.6%; in assay [4], 9.6%; in assay [5], 19.7%; in assay [6], 46.5%.
